Test [1] can be described thus: CCTE_Deisenroth_5AR_NBTE_donor: CCTE's 5alpha-reductase NanoBRET Target Engagement Assay […], Deisenroth Lab (AID 2284319; active = hit-call score of the fitted dose curve at least 0.9, where 1 is the maximum; inactive = score below 0.9). As to conditions: actives raise or lower the signal. An outline of the steps:
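SRD5A2-NanoLuc, HEK293T, 20 h expression. Chemical 10 nM - 29.9 uM, 8 conc, duplicate; 3 h preincubation + 2 h testosterone tracer. Nano-Glo substrate plus extracellular NanoLuc inhibitor; donor lum 460 nm. DMSO baseline, bidirectional fit.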

The subject of the next test is IYD (gene 389434). The test is described as follows: CCTE_GLTED_hIYD: CCTE's human Iodotyrosine Deiodinase (xIYD) Inhibition Assay, Great Lakes Toxicology and Ecology Division (GLTED) Lab (AID 2284317).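 Note: cell-free human IYD enzyme made in baculovirus insect cells; iodide freed from monoiodotyrosine measured by cerium arsenite color change at 420 nm.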 The procedure, abridged:
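In the IYD assay, iodide released from MIT by insect-cell-expressed human enzyme was quantified after 3 h via Sandell-Kolthoff rate at 420 nm, with plate-wise normalization to MNT and solvent controls.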

The nature of test [2]: CCTE_Mundy_HCI_iCellGluta_NOG_NeuriteLength: CCTE's Neurite Outgrowth Assay in iCellGluta cells for Neurite Length, Mundy Lab (AID 2284318). An outline of the steps:
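Automated high-content imaging of betaIII-tubulin (Alexa Fluor-488) and Hoechst-stained cells gave neurite length, normalized to the DMSO baseline.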

Test [3] in a line: IUF_NPC2-5_cytotoxicity_120hr: Cytotoxicity Assessment at 120 hours in the Leibniz Research Institute for Environmental Medicine (IUF) Neural Progenitor Cell Migration and Differentiation Assay (NPC2-5) (AID 2284307).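 For AC50: LDH released into supernatant as membrane damage marker via resorufin fluorescence.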 The procedure, abridged:
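Membrane-integrity loss is quantified by LDH in supernatant after five days of exposure of migrating, differentiating human fetal NPC spheres; seven serially diluted concentrations are tested with DMSO kept at or below 0.1%.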

Test [4] in a line: IUF_NPC2-5_cell_number_120hr: Cell Number Assessment at 120 hours in the Leibniz Research Institute for Environmental Medicine (IUF) Neural Progenitor Cell Migration and Differentiation Assay (NPC2-5) (AID 2284308; active = hit-call score of the fitted dose curve at least 0.9, where 1 is the maximum; inactive = score below 0.9;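 note: count of Hoechst-stained nuclei in migration zone around plated human neural progenitor spheres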). The procedure, abridged:
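Seven-point serial dilutions plus solvent control were applied to plated 0.3 mm hNPC spheres at differentiation start, with medium half-replaced at day 3. Nuclei positive for Hoechst in the migration zone were enumerated at 120 h.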

Test [5] can be described thus: IUF_NPC2-5_viability_120hr: Viability Assessment at 120 hours in the Leibniz Research Institute for Environmental Medicine (IUF) Neural Progenitor Cell Migration and Differentiation Assay (NPC2-5) (AID 2284312; active = hit-call score of the fitted dose curve at least 0.9, where 1 is the maximum; inactive = score below 0.9). An outline of the steps:
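Human fetal (GW 16-19) neural progenitor spheres of 0.3 mm were plated on poly-D-lysine/laminin in N2 differentiation medium and exposed from day 0 for 120 h, with half-medium refresh at day 3. Viability was read as alamar blue resazurin-to-resorufin fluorescence against DMSO.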

Test [6] is described as follows: VALA_TUBHUV_Agonist_CellCount: Viability Assessment in the VALA Sciences human Umbilical Vein Endothelial Tubule Formation (TUBHUV) Agonism Assay (AID 2284309). An outline of the steps: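 Viability endpoint by fluorescent imaging of fixed nuclear/CD31-stained HUVEC–HDF co-cultures. Readout is cell count, fitted upward against 0.1% DMSO. Compound exposure was 72 h in 10 ng/ml VEGF, after 3-day co-culture priming.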

The nature of test [7]: VALA_TUBIPS_Agonist_TubuleLength: VALA Sciences human iPS-derived Endothelial Tubule Formation (TUBIPS) Agonism Assay (AID 2284311). The procedure, abridged: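 Agonist-mode readout is the gain in imaged tubule length versus DMSO baseline. It was measured by fluorescence high-content imaging 72 h after dosing human iPSC-derived endothelial cells.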
Test [8] can be described thus: VALA_TUBIPS_Antagonist_TubuleLength: VALA Sciences human iPS-derived Endothelial Tubule Formation (TUBIPS) Antagonist Assay (AID 2284313). An outline of the steps:
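Tubule length was quantified by high-content imaging of CD31- and nuclear-stained cells, with 0.1% DMSO as neutral and 100 uM suramin as inhibition control. Compounds were applied for 3 days, in 10 ng/ml VEGF, to cultures pre-grown 3 days.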

A short description of test [9]: VALA_MIGHUV2_WoundArea: VALA Sciences human Umbilical Vein Endothelial Cell Migration (MIGHUV) Assay, Area of Scratch Wound after Recovery (AID 2284316). How it is done:
VALA_MIGHUV2_BCatenin is a cell-based, multiplexed assay that uses umbilical vein-derived endothelial cells (HUVEC). Measurements were taken 24 hours after chemical dosing in a 96-well plate.VALA_MIGHUV2_WoundArea is the one of two assay components measured from the VALA_MIGHUV2 assay. It is designed to make measurements of endothelial migration, a form of morphology reporter, as detected with fluorescence intensity signals by HCS Fluorescent Imaging technology. Data from the assay component VALA_MIGHUV2_WoundArea was analyzed at the endpoint, VALA_MIGHUV2_WoundArea, in the positive analysis fitting direction relative to DMSO as the negative control and baseline of activity. Using a type of morphology reporter, gain-of-signal activity can be used to understand developmental effects. To generalize the intended target to other relatable targets, this assay endpoint is annotated to the neurodevelopment intended target family, where the subfamily is migration.
Cells were seeded on 384-well microplates (day-0) at a density of 9000 cells per well for detection of wound area recovery or 4000 cells per well for detection of beta-catenin (CTNB) immunoreactivity and incubated in Endothelial Cell Growth Medium (CAI, San Diego; catalog 211-500). After 24 hours of culture, the HUVEC plates were scratched using a custom scratch head with the Bravo liquid handling system. […]

Several values for one entry are separate records, joined by “and”; a condition that tells them apart may be missing. Identical values can stand only once. Inconclusive results are not listed. Activity calls are given as the source filed them. Rule for the calls, unless noted: active = hit-call score of the fitted dose curve at least 0.9, where 1 is the maximum; inconclusive = response in the unintended direction; inactive = score below 0.9.

On to `O=C1OC2(c3ccccc31)c1cc(I)c(O)c(I)c1Oc1c2cc(I)c(O)c1I`, for which the AC50 in test [1] was 2.23 µM (active). For `CCCCCCCCCCCC`, the AC50 with IYD (gene 389434) is 38.4 µM (active). Further, the call in test [1] was inactive. Turning to `C=CC(=O)OCCC(F)(F)C(F)(F)C(F)(F)C(F)(F)C(F)(F)C(F)(F)C(F)(F)C(F)(F)F`, the outcome in test [2] was inactive. For `O=C1NS(=O)(=O)c2ccccc21`, the compound was classed as inactive in test [3], in [4], in [5] and in test [2]. With `CCCCCCCCCCCCOC(=O)c1cc(O)c(O)c(O)c1`, in the test on IYD (gene 389434), the AC50 was 22.9 µM (active).

For the compound `CCc1ccccc1O`, the outcome in [1] was inactive. On to `CCCCCCCCCCCCOS(=O)(=O)O`, for which the AC50 in test [1] was 50 µM (active). Regarding `COc1cc([N+](=O)[O-])ccc1N`, the compound was called inactive in test [1]. Turning to `Cc1cc(Cc2cc(C)cc(C(C)(C)C)c2O)c(O)c(C(C)(C)C)c1`, the AC50 in the test with IYD (gene 389434) was 24.2 µM (active).

Turning to `O=P(O)(O)CCC(F)(F)C(F)(F)C(F)(F)C(F)(F)C(F)(F)C(F)(F)C(F)(F)C(F)(F)F`, the call (with IYD (gene 389434); in test [2]) was inactive.

In the case of `O=C(Nc1ccc(Cl)c(Cl)c1)c1cc(Cl)cc(Cl)c1O`, in the test with IYD (gene 389434), the AC50 is 77.4 µM (active). With `NC(=NCCCCCCN=C(N)/N=C(\N)Nc1ccc(Cl)cc1)/N=C(\N)Nc1ccc(Cl)cc1`, the AC50 in the test on IYD (gene 389434) was 54.7 µM (active). With `OCC(F)(F)C(F)(F)C(F)(F)C(F)(F)C(F)(F)C(F)(F)C(F)(F)C(F)(F)C(F)(F)C(F)(F)C(F)(F)F`, the call in test [2] was inactive. For the compound `CCCCCCc1ccc(N)cc1`, the compound was classed as inactive in test [1]. On the same count and under the same terms, under `CCCCc1oc2ccccc2c1C(=O)c1cc(I)c(OCCN(CC)CC)c(I)c1` stands “inactive”.

As for `O=P(O)(O)CCC(F)(F)C(F)(F)C(F)(F)C(F)(F)C(F)(F)C(F)(F)F`, the compound was called inactive in test [2]. On to `CC(=O)Nc1ccc(O)cc1`, for which the compound was called inactive in test [3], in test [4] and in [5]. Regarding `O=C(CCCN1CCC(O)(c2ccc(Cl)cc2)CC1)c1ccc(F)cc1`, the AC50 in test [3] is 1.98 µM (active). The result in test [4], in test [6], in test [7], in test [5], in test [8] and in [9] was inactive. For the compound `Oc1c(Cl)cc(Cl)cc1Sc1cc(Cl)cc(Cl)c1O`, the AC50 in the test on IYD (gene 389434) is 56.9 µM (active) and 88.2 µM (active) and 100 µM (active). Consider `CC(C)c1c(C(=O)Nc2ccccc2)c(-c2ccccc2)c(-c2ccc(F)cc2)n1CC[C@@H](O)C[C@@H](O)CC(=O)O`, for which the AC50 in [3] was 1.75 µM (active); in test [2] it was 0.0462 µM (active). The outcome in test [4] and in test [5] was inactive. Take `O=C(O)C(F)(F)OC(F)(F)C(F)(F)OC(F)(F)C(F)(F)OC(F)(F)C(F)(F)C(F)(F)C(F)(F)F`: the AC50 with IYD (gene 389434) is 93.2 µM (active). For `O=C(CC(=O)C(F)(F)C(F)(F)C(F)(F)F)c1cccs1`, the compound was called inactive in test [2].

Values taken from PubChem BioAssay (EPA / NIEHS).
